From PubChem BioAssay AID463115 (University of Pittsburgh Molecular Library Screening Center, 2010)
Out of some 220,000 compounds screened, about 130 (0.059%) were called active. Rule as the data show it: active = inhibition above about 25%; inactive = the rest. The full list was thinned out, with actives kept by preference.

What follows are compounds tested against Furin (Homo sapiens) (UniProt P09958) (assay: furin protease activity blockers – biochemical, fluorescence intensity, primary screen (AID 463115)). Conditions: purified furin, fluorogenic substrate cleavage, stronger effect = higher value; at 30 µM unless noted.
Sequence of Furin (Homo sapiens) (P09958 108-714 limits assumed): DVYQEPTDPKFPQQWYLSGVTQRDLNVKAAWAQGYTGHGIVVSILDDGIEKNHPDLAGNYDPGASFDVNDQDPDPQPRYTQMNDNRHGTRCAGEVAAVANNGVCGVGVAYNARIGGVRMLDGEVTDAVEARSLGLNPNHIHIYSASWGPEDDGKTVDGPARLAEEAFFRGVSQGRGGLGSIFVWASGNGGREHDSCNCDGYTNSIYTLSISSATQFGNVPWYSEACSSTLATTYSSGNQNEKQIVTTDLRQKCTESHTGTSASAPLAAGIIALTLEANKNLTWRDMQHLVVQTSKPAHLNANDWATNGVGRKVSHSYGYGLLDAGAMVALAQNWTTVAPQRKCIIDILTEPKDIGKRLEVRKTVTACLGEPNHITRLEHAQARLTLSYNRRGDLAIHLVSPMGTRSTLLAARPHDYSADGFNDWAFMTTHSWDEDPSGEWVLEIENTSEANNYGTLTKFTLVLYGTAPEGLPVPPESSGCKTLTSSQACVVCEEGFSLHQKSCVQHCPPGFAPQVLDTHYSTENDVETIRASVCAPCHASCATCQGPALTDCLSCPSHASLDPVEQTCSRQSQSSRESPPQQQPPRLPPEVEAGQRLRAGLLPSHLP

inhibition, inactive:
C=CC(COCc1ccccc1)N(Cc1ccccc1)S(=O)(=O)c1ccccc1Br (stereo not given) -14.6%
CC(NC(=O)Nc1ccccc1)C(c1cccs1)N1CCN(c2ccccc2)CC1 (stereo not given) -13.8%
CCOn1c(=O)c(=O)n(O)c2ccccc21 -4.13%
Cc1cc(C(=O)N2CCC(C(=O)O)CC2)c(C(F)(F)F)o1 -9.96%
CCOC(=O)/C(=C\c1ccc([N+](=O)[O-])cc1)C(=O)c1cc(C(C)=O)c(Nc2ccccc2)s1 -2.4%
Cc1oc(-c2ccccc2Cl)[n+]([O-])c1C -9.84% [at 20 µM]
Cc1cc(Nc2ccc(N3CCOCC3)cc2)c2cccc(C)c2n1 3.96%
COc1ccc([N+](=O)[O-])cc1NC(=O)COC(=O)/C=C/c1ccco1 -30.9%
COC(=O)CCc1sc(Nc2ccc(Br)cc2)nc1-c1ccc(OC)cc1 -10.8%
O=C1CCCc2nn(-c3ccccc3)nc21 -13.3% [at 20 µM]
COCCNc1nc2nonc2nc1N1CCCC1c1nccs1 (stereo not given) -8.2%
Cc1ccc(-n2c(SCC(=O)N/N=C/C=C/c3ccccc3[N+](=O)[O-])nc3ccccc3c2=O)cc1 -14.5%
CC(C)C1Nc2c(C(=O)O)cccc2C(Nc2ccccc2C(=O)O)C1(C)C (stereo not given) -28%
C=C(C)Cn1c(C)cc(C)c(S(=O)(=O)c2ccccc2C)c1=O 5.86% [at 20 µM]
O=S(=O)(NCC1CCCO1)c1cnc(Cl)c(Cl)c1 (stereo not given) -12.9%
COc1ccc(NS(=O)(=O)c2ccc(Oc3c(C#N)cccc3C#N)cc2)cc1 -15.9%
CCO[C@H]1OC(C(=O)N2CCCCCCC2)=C[C@@H](c2ccc(C(F)(F)F)cc2)[C@@H]1CCCO -28%
CCOC(=O)/C(C#N)=C\c1c(C)cc(C)c(COC(C)=O)c1C -3.87% [at 20 µM]
S=c1[nH]nc(NCCc2ccccc2)s1 -19.4%
O=C(/C=C/NNC(=O)c1cccc(Br)c1)c1ccccc1 0.209% [at 20 µM]
O=C(NCc1cccnc1)Nc1cccc(NC(=O)NCc2cccnc2)c1F -13.7%
COc1ccc(/C=C/C(=O)c2ccc(NS(=O)(=O)c3ccc(C)cc3)cc2)cc1O -7.18%
O=C1C=C(c2ccc(Cl)cc2)C(=O)N1Nc1ccccc1 -9.42% [at 20 µM]
O=C(Nc1nccs1)C1CCN(S(=O)(=O)c2ccc(Cl)c(C(F)(F)F)c2)CC1 -14.1% [at 20 µM]
CC(Sc1nnc(Cc2ccc([N+](=O)[O-])cc2)o1)C(N)=O (stereo not given) -20.4% [at 20 µM]
